In the library only some 3.6% were active in any assay of this set; here they are far more common.
Nrf2 activator – qHTS of Nrf2 Activators. 0.31% of 410,000 active. AREc32 ARE-luciferase reporter (MCF7-derived line), luminescence, 24 h. Potency, µM (top dose mostly 46.1 µM), for inactives: top-dose activation, most hits filed as activators. AID 624171, 2012; note: % of control where 0% means no effect; nearly all actives have a fitted effect of over 65% in size
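AREc32 cells carrying an ARE-driven firefly luciferase reporter were seeded at 1000 cells/well in OPTI-MEM with 5% FBS, then exposed to compound for 24 hr at 37 deg C. Luminescence was read with Steady-Glo after 30 min at RT.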
TGFb inhibitor – qHTS for Inhibitors of TGF-b; Potency, µM (series often up to 46.1 µM), for the others: top-dose activity, negative = inhibition, most hits filed as inhibitors; HepG2 CAGA-GFP TGF-b/SMAD3 reporter, GFP fluorescence, 18 h; TGF-beta stimulated, 500 pg/mL final; 1.2% of 410,000 active; AID 588855, 2011; note: % is set by controls: 0 for no effect and ±100 for the full control effect; nearly all actives have a fitted effect of over 65% in size
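HEPG2 CAGA-GFP cells (1000/well, DMEM with 1% FBS) were pre-incubated 2 h at 37 degrees C, given compound by pin tool, then stimulated with TGF-beta at 500 pg/mL final for 18 h before per-cell GFP fluorescence imaging.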
A549 viability – Nrf2 qHTS screen for inhibitors: counterscreen for cytotoxicity; A549 ARE-Fluc cells, CellTiter-Fluor viability, 18-24 h; Potency, µM (highest dose often 46 µM), without a hit: top-dose activity change, negative = cytotoxicity, actives largely listed as inhibitors; AID 504648, 2011; 0.16% of 390,000 active; note: % is set by controls: 0 for no effect and ±100 for the full control effect
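A549 ARE_Fluc cells in 5% FBS OPTI-MEM were exposed to compounds in concentration-response for 18-24 h at 37 deg C. Viability was read by CellTiter-Fluor fluorescence (Ex 405/Em 525) after 30 min, before the luciferase read.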
HepG2 tox-1 – qHTS for Inhibitors of TGF-b: Cytotox Counterscreen | HepG2 CAGA-GFP viability, ATP luminescence, 18 h | Potency, µM (top dose mostly 46.1 µM), for inactives: top-dose activity change, negative = cytotoxicity, hits mostly cytotoxic | 0.76% of 410,000 active | AID 588856, 2011
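HepG2 CAGA-GFP cells (1000/well, DMEM with 1% FBS) received compound, then TGF-beta at 500 pg/mL final, and were incubated 18 hours at 37 degrees C. Viability was read by CellTiter-Glo luminescence. Media-only wells were set as complete cell-killing and DMSO as no toxicity.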
Nrf2 block – Nrf2 qHTS screen for inhibitors. 2.1% of 360,000 active. Potency, µM (top dose mostly 46 µM), for inactives: at the top dose activity change, negative = inhibition, usual class: inhibitors. A549 ARE-Fluc reporter, luciferase luminescence, 18-24 h; note: % is set by controls: 0 for no effect and ±100 for the full control effect; nearly all actives have a fitted effect of over 60% in size
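Nrf2 activity is the BugLite luminescence, read 15 min after reagent at room temperature, following CellTiter-Fluor cytotoxicity readout (30 min, 37C). Compound titrations were applied for 18-24 h to 5000 A549 ARE_Fluc cells/well in 5% FBS OPTI-MEM.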
TGFb CAGA inh – qHTS for Inhibitors of TGF-b: Confirmation of Cherry Picks; 63% of 1,600 active; HepG2 CAGA-GFP TGF-b reporter, GFP fluorescence, 18 h; cells stimulated with TGF-beta, 500 pg/mL; Potency, µM (series often up to 46.1 µM), inactives show at the top dose activity, negative = inhibition, hits mostly inhibitors; shares compounds with TGFb inhibitor; note: % is set by controls: 0 for no effect and ±100 for the full control effect; nearly all actives have a fitted effect of over 65% in size
HepG2 tox-2 – qHTS for Inhibitors of TGF-b: Cytotox Counterscreen for Cherry Picks | shares compounds with TGFb inhibitor | HepG2 CAGA-GFP viability, ATP luminescence, 18 h; cells stimulated with TGF-beta, 500 pg/mL | Potency, µM (series often up to 46.1 µM), for the others: at the top dose activity, negative = cytotoxicity, usual class: inhibitors | 27% of 1,600 active | AID 720535, 2013; note: % is set by controls: 0 for no effect and ±100 for the full control effect; nearly all actives have a fitted effect of over 70% in size
CCL64 TGFb inh – qHTS for Inhibitors of TGF-b: CCL64 Cells Orthogonal Assay for Cherry Picks. shares compounds with TGFb inhibitor. CCL64 CAGA-GFP reporter, TGF-b stimulated, GFP fluorescence, 18 h. Potency, µM (top dose mostly 46.1 µM), without a hit: at the highest dose activity, negative = inhibition, most hits filed as inhibitors. 41% of 1,600 active; note: nearly all actives have a fitted effect of over 65% in size
COP TGFb inh – qHTS for Inhibitors of TGF-b: Hit Validation in HepG2 Cells using COP promoter; 3% of 1,600 active; Potency, µM (top dose mostly 46.1 µM), without a hit: top-dose activity, negative = inhibition, most hits filed as inhibitors; HepG2 COP-GFP TGF-b reporter, GFP fluorescence, 18 h; cells stimulated by added recombinant TGF-beta; shares compounds with TGFb inhibitor; note: nearly all actives have a fitted effect of over 70% in size
* = called active by the depositor. Calls come from the whole dose curve; as a rule, active = well fitted curve in the direction sought with a large enough effect; inconclusive = small, poorly fitted or top-dose-only effect, or another doubt; inactive = no such curve, though single readings can be large; an effect the other way counts as inactive or inconclusive. Potency is the fitted concentration of half-maximal effect.

What do the screens show for `OCC1(Cc2ccccc2)CCN(Cc2cnc(-c3ccc(Cl)cc3)nc2)CC1`?
Nrf2 activator: 9%; TGFb inhibitor: 8.9µM*; A549 viability: -5%; HepG2 tox-1: 16µM*; Nrf2 block: inconclusive; TGFb CAGA inh: -10%; HepG2 tox-2: inconclusive; CCL64 TGFb inh: 0%; COP TGFb inh: 36%

Results for O=[N+]([O-])c1c(Nc2ccccn2)cc(Cl)c2nonc12 ?
Nrf2 activator: -3%; TGFb inhibitor: 3.2µM*; A549 viability: 18µM*; HepG2 tox-1: -91%; Nrf2 block: inconclusive; TGFb CAGA inh: 4.6µM*; HepG2 tox-2: 4.6µM*; CCL64 TGFb inh: 4.6µM*; COP TGFb inh: 5.2µM*

Results for CCN(CC)CCNC(=O)c1cc2c(s1)-c1ccccc1SC2 ?
Nrf2 activator: -3%; TGFb inhibitor: inconclusive; A549 viability: inconclusive; HepG2 tox-1: -50%; Nrf2 block: 1%

Results for CC(C)CCNC(=O)c1cnc2sc(N3CCCCCC3)nn2c1=O ?
Nrf2 activator: 0%; TGFb inhibitor: 0%; A549 viability: -14%; HepG2 tox-1: 6%; Nrf2 block: -16%

Results for O=C(CSc1n[nH]c(-c2ccncc2)n1)Nc1ccccn1 ?
Nrf2 activator: 0%; TGFb inhibitor: 11µM*; A549 viability: 13%; HepG2 tox-1: 0%; TGFb CAGA inh: 16µM*; HepG2 tox-2: -1%; CCL64 TGFb inh: inconclusive; COP TGFb inh: -15%

Results for Cc1cccn2c(=O)c3cc(C(=O)NCCN4CCOCC4)c(=N)n(CCN4CCOCC4)c3nc12 ?
Nrf2 activator: 4%; TGFb inhibitor: -1%; A549 viability: -15%; HepG2 tox-1: -7%; Nrf2 block: 5%

What do the screens show for `COc1ccc(CCNc2ccc(C(=O)O)cc2[N+](=O)[O-])cc1OC`?
Nrf2 activator: 0%; TGFb inhibitor: -1%; A549 viability: -14%; HepG2 tox-1: -2%; Nrf2 block: -19%

How did N#Cc1cccc(NC(=O)CSc2ccccc2)c1 do in these assays?
Nrf2 activator: 0%; TGFb inhibitor: -1%; A549 viability: 11%; HepG2 tox-1: 0%; Nrf2 block: 1%

What do the screens show for `Cc1cc(/C=N/NC(N)=S)c(C)n1-c1cccc(Cl)c1`?
Nrf2 activator: 5%; TGFb inhibitor: 11µM*; A549 viability: -4%; HepG2 tox-1: -19%; Nrf2 block: 15%; TGFb CAGA inh: 15µM*; HepG2 tox-2: -24%; CCL64 TGFb inh: 16µM*; COP TGFb inh: 44%

What do the screens show for `Brc1ccc(-c2csc(Nc3nc(-c4ccc(Br)cc4)cs3)n2)cc1`?
Nrf2 activator: 3%; TGFb inhibitor: 0%; A549 viability: 4%; HepG2 tox-1: 5%; Nrf2 block: 15%

Results for O=C1N[C@@H](Cc2c[nH]c3ccccc23)COC(=O)[C@@H](Cc2ccc(F)cc2)CC/C=C/C[C@@H]1CC(=O)N(CCO)Cc1ccccc1 ?
Nrf2 activator: -1%; TGFb inhibitor: 8.9µM*; A549 viability: inconclusive; HepG2 tox-1: -2%; Nrf2 block: inconclusive; TGFb CAGA inh: 5.8µM*; HepG2 tox-2: -8%; CCL64 TGFb inh: inconclusive; COP TGFb inh: 21%

What do the screens show for `COc1cccc(/C=N/Nc2ccc([N+](=O)[O-])cn2)c1O`?
Nrf2 activator: -1%; TGFb inhibitor: 0.79µM*; A549 viability: inconclusive; HepG2 tox-1: inactive; Nrf2 block: inconclusive; TGFb CAGA inh: 1.6µM*; HepG2 tox-2: inconclusive; CCL64 TGFb inh: inconclusive; COP TGFb inh: 23%

How did CCc1nnc(NC(=O)c2ccc(S(=O)(=O)N3CCCC(C)C3)cc2)o1 (centres undefined) do in these assays?
Nrf2 activator: -1%; TGFb inhibitor: -9%; A549 viability: -16%; HepG2 tox-1: -31%; Nrf2 block: inconclusive

What do the screens show for `CC1=C(C(=O)N(C(C)C)C(C)C)CC(CC(=O)NCCCCc2ccccc2)C(=O)N1Cc1ccc(F)cc1` (centres undefined)?
Nrf2 activator: 0%; TGFb inhibitor: 7.9µM*; HepG2 tox-1: 3%; TGFb CAGA inh: inconclusive; HepG2 tox-2: -6%; CCL64 TGFb inh: 23µM*; COP TGFb inh: -4%

What do the screens show for `CCN(CC)C(=O)[C@H]1CC(CC(=O)NCc2cccc(C(F)(F)F)c2)C(=O)N2CCc3c([nH]c4ccccc34)[C@]12C` (some centres undefined)?
Nrf2 activator: 4%; TGFb inhibitor: 13µM*; A549 viability: -26%; HepG2 tox-1: -7%; Nrf2 block: inconclusive; TGFb CAGA inh: 21µM*; HepG2 tox-2: inconclusive; CCL64 TGFb inh: 15µM*; COP TGFb inh: 35%

What do the screens show for `CC(=O)C1(O)CCC2C3CCC4CC(=O)CCC4(C)C3C(=O)CC21C` (centres undefined)?
Nrf2 activator: -1%; TGFb inhibitor: -28%; A549 viability: -3%; HepG2 tox-1: 1%; Nrf2 block: 10%

Results for CCCCC(CC)C(=O)Nc1cccc(SC)c1 (centres undefined) ?
Nrf2 activator: 0%; TGFb inhibitor: -9%; A549 viability: 1%; HepG2 tox-1: -76%; Nrf2 block: 1%

What do the screens show for `CC(C)NC(=O)c1cnc(N2CCN(c3ccccn3)CC2)c2ccccc12`?
Nrf2 activator: 0%; TGFb inhibitor: 15%; A549 viability: -8%; HepG2 tox-1: -12%; Nrf2 block: inconclusive

Assay outcomes as filed in PubChem.
